According to the supplement of paper PMC11732987, “Enantioselective OTUD7B fragment discovery through chemoproteomics screening and high-throughput optimisation” (Communications Chemistry, 2025):

Assays:
Test in all cases: log2 ratio of Biotin-Ahx-Ub-VS probe labelling (fragment/DMSO); higher = less target engagement (more negative = stronger competition), active = hit call of the paper (q ≤ 0.05, log2 ratio ≤ -1)
Conditions in all cases: compound concentration: 200 uM; treatment time: 3 h
[1] = target: USP34 (UniProt Q70CQ2)
How it was run: (§1)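 Labelled DUBs from HEK293T lysate were NeutrAvidin-enriched, digested with LysC and trypsin, and run by diaPASEF LC-MS/MS. Before that, each 495 µg sample in Tris/CHAPS/IGEPAL buffer with protease inhibitors was treated in triplicate with fragment at 200 µM or vehicle for 3 h, then with Biotin-Ahx-Ub-VS at 0.5 µM final for 1 h. Values are average log2 ratios of fragment over vehicle by unpaired t-test, based on global-median-normalised Spectronaut label-free quantities from proteins with ≥2 unique peptides.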

[2] = target: T1, USP36 (UniProt Q9P275)
T1 sequence (whole entry): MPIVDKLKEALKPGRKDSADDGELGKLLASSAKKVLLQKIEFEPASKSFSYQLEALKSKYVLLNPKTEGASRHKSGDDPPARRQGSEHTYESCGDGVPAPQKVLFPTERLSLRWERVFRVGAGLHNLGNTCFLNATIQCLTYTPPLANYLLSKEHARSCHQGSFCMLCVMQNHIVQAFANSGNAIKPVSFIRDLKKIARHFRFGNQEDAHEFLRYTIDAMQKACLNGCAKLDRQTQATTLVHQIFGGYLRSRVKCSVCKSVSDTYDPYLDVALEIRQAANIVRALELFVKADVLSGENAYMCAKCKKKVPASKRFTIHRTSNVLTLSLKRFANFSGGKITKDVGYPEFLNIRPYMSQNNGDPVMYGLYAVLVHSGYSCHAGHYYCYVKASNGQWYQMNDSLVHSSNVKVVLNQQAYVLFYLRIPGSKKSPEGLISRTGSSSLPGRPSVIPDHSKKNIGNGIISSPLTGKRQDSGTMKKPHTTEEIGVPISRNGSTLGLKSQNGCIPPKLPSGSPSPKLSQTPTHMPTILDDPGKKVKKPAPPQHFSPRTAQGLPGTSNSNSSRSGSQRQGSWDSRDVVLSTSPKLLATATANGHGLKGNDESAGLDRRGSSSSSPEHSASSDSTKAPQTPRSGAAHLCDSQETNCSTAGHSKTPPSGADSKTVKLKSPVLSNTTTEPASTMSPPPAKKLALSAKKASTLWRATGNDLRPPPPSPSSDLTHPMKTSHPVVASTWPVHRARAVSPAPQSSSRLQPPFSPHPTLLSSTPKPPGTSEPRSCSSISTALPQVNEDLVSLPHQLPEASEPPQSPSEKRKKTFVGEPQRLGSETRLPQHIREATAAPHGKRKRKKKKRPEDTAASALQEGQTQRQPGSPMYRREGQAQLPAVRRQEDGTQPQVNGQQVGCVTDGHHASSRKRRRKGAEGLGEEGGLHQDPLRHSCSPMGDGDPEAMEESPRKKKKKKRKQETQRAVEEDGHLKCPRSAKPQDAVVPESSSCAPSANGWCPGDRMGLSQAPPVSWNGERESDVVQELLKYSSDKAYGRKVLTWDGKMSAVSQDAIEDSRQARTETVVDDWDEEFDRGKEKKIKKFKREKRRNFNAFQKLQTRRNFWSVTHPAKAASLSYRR
How it was run: as §1

[3] = target: T2, USP38 (UniProt Q8NB14)
T2 sequence (whole entry): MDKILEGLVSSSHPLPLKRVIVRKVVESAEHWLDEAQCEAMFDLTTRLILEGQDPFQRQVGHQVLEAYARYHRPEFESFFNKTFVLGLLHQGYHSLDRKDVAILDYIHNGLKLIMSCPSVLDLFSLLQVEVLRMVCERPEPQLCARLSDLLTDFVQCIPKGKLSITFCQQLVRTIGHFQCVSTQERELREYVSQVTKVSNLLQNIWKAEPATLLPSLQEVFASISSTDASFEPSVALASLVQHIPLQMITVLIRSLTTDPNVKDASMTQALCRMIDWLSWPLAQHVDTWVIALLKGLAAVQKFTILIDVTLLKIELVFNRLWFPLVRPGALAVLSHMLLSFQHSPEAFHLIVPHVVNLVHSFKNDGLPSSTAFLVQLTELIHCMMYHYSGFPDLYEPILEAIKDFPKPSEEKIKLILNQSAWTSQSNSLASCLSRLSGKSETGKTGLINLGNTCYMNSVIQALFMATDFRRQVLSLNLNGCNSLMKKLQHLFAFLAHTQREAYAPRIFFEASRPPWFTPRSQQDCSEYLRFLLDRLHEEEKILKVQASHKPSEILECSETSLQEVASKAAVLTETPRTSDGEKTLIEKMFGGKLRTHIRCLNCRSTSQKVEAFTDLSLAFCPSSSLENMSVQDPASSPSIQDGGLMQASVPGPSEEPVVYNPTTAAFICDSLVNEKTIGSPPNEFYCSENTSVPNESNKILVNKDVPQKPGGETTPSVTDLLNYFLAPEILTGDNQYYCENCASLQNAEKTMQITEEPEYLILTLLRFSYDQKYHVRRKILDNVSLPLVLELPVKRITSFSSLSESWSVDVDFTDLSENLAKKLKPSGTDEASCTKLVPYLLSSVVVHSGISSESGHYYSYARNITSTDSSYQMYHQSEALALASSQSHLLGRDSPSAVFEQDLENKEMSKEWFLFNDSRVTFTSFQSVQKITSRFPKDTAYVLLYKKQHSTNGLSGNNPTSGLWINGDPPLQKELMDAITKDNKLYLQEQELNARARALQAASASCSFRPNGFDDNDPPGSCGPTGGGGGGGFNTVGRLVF
How it was run: as §1

[4] = target: T3, USP39 (UniProt Q53GS9)
T3 sequence (whole entry): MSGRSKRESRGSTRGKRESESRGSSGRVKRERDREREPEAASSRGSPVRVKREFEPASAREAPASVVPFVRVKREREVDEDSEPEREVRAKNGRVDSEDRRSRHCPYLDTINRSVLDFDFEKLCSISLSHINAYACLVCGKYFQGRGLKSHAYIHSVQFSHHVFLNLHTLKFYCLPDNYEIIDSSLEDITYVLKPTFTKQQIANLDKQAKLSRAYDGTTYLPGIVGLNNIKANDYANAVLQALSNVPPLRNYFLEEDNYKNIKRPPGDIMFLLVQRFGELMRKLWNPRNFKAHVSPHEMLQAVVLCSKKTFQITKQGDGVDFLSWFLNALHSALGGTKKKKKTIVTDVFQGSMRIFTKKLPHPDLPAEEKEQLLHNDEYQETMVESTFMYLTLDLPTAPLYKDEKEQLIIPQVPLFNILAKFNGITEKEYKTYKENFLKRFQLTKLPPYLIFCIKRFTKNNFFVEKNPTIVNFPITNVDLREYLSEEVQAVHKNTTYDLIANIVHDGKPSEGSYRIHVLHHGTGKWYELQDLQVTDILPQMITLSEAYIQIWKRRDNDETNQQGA
How it was run: as §1

[5] = target: T4, USP4 (UniProt Q13107)
T4 sequence (whole entry): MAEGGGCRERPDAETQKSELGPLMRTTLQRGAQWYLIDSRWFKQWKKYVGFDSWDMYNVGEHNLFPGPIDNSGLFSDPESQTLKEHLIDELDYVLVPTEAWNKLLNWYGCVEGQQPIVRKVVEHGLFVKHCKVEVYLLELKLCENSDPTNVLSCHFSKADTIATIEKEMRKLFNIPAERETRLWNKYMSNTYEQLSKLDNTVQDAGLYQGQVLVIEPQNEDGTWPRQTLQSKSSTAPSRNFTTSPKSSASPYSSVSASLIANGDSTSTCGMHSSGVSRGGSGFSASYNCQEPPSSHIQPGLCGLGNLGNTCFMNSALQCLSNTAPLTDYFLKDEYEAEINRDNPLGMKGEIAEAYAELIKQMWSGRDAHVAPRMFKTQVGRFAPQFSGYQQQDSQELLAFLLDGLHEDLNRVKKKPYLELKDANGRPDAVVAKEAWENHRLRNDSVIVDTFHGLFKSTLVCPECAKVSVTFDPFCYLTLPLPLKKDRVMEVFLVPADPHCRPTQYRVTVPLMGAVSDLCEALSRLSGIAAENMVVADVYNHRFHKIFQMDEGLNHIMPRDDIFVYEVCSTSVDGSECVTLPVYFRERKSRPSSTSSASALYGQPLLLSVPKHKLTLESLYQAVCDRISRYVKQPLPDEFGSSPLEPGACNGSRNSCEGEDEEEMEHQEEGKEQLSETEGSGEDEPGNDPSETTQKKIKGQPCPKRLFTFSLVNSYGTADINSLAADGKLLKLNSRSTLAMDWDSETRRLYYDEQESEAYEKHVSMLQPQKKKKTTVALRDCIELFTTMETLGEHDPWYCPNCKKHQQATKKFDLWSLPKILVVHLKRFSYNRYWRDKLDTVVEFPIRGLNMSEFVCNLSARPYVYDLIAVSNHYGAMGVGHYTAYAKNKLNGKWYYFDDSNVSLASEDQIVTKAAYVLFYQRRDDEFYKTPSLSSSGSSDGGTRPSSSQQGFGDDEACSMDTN
How it was run: as §1

Measured: log2 ratio of Biotin-Ahx-Ub-VS probe labelling

Chain of USP34 (Q70CQ2 whole entry, the tested form may be a part): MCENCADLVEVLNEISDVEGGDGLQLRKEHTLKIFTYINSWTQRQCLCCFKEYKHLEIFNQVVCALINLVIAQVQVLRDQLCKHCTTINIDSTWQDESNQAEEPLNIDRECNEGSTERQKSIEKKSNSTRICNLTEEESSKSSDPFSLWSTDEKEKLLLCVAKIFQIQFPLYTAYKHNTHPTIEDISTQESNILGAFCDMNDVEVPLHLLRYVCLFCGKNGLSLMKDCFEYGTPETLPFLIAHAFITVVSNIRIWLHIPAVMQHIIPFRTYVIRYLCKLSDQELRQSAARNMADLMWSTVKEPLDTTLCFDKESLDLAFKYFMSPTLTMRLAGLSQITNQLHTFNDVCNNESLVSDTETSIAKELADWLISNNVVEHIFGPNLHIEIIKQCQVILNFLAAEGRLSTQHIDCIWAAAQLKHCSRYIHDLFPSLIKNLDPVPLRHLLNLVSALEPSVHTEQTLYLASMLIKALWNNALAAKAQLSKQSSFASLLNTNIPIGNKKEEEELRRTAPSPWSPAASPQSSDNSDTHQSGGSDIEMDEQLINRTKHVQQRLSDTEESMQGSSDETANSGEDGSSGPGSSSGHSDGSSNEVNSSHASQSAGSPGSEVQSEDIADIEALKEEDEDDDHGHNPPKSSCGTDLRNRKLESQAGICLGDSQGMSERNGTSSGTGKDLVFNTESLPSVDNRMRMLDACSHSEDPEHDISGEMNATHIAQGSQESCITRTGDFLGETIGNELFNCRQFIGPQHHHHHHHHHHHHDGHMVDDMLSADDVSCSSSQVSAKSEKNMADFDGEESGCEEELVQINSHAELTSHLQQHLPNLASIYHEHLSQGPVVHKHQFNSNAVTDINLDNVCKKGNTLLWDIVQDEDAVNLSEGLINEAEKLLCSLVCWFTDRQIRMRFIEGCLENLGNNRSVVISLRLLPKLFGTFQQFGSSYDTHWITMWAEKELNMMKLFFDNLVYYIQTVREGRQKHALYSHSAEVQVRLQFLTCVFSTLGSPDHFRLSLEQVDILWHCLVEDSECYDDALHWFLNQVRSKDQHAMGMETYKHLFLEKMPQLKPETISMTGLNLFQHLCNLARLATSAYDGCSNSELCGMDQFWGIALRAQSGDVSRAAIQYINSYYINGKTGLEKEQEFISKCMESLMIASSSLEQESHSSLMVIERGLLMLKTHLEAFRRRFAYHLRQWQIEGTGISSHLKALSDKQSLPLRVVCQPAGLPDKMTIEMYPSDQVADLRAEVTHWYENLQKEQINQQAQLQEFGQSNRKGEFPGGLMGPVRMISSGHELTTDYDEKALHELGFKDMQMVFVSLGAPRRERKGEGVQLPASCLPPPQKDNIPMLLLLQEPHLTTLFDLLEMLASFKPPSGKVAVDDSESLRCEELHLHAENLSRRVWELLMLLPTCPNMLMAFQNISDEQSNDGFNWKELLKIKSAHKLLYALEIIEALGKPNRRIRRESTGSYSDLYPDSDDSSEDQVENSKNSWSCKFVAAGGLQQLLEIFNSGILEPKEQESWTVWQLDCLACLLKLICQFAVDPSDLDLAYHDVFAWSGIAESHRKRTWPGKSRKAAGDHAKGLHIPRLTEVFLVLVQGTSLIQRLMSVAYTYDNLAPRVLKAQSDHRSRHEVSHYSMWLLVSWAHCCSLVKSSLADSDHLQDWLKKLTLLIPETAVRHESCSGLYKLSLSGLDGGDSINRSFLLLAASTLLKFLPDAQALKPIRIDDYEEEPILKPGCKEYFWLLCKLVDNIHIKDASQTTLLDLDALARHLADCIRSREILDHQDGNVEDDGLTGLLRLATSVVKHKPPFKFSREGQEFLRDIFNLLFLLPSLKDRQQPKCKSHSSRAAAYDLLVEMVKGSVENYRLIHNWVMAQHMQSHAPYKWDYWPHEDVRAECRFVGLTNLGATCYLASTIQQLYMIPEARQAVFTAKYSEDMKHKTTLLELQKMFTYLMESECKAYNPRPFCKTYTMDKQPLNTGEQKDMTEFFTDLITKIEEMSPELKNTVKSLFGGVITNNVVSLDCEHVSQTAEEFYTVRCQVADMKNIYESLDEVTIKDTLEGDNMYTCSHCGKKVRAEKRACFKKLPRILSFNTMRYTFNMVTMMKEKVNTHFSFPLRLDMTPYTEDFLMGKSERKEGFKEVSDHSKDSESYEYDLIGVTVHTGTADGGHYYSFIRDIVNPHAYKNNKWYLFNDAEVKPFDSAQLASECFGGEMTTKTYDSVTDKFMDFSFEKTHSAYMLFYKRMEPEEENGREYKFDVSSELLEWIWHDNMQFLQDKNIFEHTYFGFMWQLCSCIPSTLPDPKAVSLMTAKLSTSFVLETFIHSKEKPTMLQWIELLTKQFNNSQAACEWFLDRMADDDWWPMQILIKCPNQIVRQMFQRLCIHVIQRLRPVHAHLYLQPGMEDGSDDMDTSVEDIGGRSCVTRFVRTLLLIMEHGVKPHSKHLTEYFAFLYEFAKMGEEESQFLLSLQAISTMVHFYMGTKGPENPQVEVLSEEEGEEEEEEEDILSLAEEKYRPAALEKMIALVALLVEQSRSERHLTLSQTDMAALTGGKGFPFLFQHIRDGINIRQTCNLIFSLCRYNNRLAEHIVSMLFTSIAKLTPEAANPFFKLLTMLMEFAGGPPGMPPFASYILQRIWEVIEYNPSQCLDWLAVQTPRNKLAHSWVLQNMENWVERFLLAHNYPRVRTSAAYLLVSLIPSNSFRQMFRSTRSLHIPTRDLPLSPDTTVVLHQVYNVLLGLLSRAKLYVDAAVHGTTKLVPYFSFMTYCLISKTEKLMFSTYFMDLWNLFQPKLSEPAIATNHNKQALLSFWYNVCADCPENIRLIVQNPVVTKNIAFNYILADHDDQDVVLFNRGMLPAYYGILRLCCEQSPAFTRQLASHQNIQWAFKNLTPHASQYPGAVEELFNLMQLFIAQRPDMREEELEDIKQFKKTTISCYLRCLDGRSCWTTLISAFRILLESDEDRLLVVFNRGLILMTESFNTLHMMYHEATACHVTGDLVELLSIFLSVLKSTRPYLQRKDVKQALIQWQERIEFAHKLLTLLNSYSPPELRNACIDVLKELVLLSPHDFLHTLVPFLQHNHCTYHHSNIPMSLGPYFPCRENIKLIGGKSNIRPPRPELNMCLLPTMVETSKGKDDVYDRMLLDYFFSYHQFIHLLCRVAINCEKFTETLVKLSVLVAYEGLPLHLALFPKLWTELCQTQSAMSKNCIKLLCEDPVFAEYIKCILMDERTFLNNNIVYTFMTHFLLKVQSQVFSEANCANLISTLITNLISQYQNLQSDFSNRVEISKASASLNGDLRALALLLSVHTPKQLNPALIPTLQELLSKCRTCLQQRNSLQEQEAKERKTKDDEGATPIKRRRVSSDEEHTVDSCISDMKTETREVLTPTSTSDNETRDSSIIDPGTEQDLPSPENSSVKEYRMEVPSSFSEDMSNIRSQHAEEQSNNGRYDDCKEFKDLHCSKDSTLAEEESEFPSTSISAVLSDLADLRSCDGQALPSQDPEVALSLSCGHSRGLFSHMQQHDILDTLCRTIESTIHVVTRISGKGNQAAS

O=C(CCl)N1CCOC(c2cccc(F)c2)C1 (stereo not given)
inactive: [1] -0.575 | [2] -0.337 | [3] -0.131 | [4] -0.0268 | [5] -0.344
